In the library only some 3.7% were active in any assay of this set; here they are far more common.
PTHR1 agonist: qHTS for PTHR1 Agonists: Primary Screen; AID 743266, 2014; actives 0.075% (n = 410,000); HEK293 GP2 PTHR1 cells, GloSensor cAMP luminescence, 1 h; Potency, µM (doses to about 115 µM), usual class: activators; Parathyroid hormone/parathyroid hormone-related peptide receptor (Homo sapiens), Q03431; also: nearly all actives have a fitted effect of over 55% in size
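HEK-293-derived GP2 cells expressing PTHR1 and a GloSensor cAMP reporter, 3,000/well, plated overnight, given luciferin plus IBMX (each 0.5 mM as added) for 1 h at 37 °C, then compound for 1 h at 37 °C. Luminescence was read after 15 min at room temperature.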
B2AR arrestin: qHTS assay of beta-arrestin-biased ligands of beta2-adrenergic receptor; Beta-2 adrenergic receptor (Homo sapiens), P07550; beta-arrestin recruitment to beta2AR, cell-based reporter; Potency, µM (series often up to 46.1 µM), hits mostly activators; actives 0.02% (n = 330,000); AID 492947, 2010; also: nearly all actives have a fitted effect of over 65% in size
Target sequence (P07550 whole entry, looked up): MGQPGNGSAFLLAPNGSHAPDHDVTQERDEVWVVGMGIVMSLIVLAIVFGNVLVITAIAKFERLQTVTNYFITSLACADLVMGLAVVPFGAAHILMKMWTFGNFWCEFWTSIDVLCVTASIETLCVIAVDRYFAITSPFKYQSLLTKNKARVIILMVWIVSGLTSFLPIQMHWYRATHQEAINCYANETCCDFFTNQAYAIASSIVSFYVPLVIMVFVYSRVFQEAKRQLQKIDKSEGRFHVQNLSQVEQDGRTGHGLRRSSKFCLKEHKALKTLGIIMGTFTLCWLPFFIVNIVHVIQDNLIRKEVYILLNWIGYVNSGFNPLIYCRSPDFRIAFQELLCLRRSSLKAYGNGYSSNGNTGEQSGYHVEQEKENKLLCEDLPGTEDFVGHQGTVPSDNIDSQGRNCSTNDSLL
D3 ag: qHTS of D3 Dopamine Receptor Agonist: qHTS | AID 652048, 2013 | D(3) dopamine receptor (Homo sapiens), P35462 | D3R DiscoveRx beta-arrestin cells, luminescence, 90 min | max activation, % | actives 0.58% (n = 410,000); in the data active = max activation above about 30%
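Cells at 1500/well, incubated overnight, then treated with pinned compounds (dopamine as control) for 90 min at 37 degrees C. DiscoveRx reagent added for 30 - 60 minutes at room temperature; luminescence read.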
BRCA1 expr up: qHTS Assay to Identify Small Molecule Activators of BRCA1 Expression | MCF7-BRCA1-FFLuc reporter, luminescence, 48 h; response scale: scaled: vehicle 0%, 10 µM genistein 100% | Potency, µM (doses to about 46.1 µM), actives largely listed as activators | actives 1.1% (n = 380,000); also: nearly all actives have a fitted effect of over 80% in size
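MCF7-BRCA1-FFLuc, 2000 cells/well; 2 h attach, 37 °C/5% CO2; compound 48 h; luciferase substrate 15 min; luminescence end-point. Norm. to genistein 10 microM max activation and DMSO; concentration-response curves fitted.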
RGS4 inh: Inhibitors of Regulator of G Protein Signaling (RGS) 4: qHTS | Potency, µM (doses to about 114 µM), hits mostly inhibitors | Regulator of G-protein signaling 4 (Homo sapiens), P49798 | Transcreener GDP fluorescence polarization, RGS4-accelerated GTP hydrolysis | actives 0.039% (n = 390,000); also: nearly all actives have a fitted effect of over 75% in size
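MLSMR compounds (23 nl, pin-transferred) preincubated 10 min at room temperature with a 500nM (2x) first reagent, then RGS4 at 900nM (2x) plus Transcreener GDP mix added; fluorescence polarization (620/688 nm) read before and after 90 min at 30 °C.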
D3 antag: qHTS of D3 Dopamine Receptor Antagonist: qHTS; max response, negative = inhibition, %; D3R cells, DiscoveRx beta-arrestin luminescence, antagonist mode; active compounds read low; actives 2.5% (n = 360,000); D(3) dopamine receptor (Homo sapiens), P35462; in the data active = max response below about -50%; inconclusive = no clear call, values can overlap the other calls
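Cells expressing the human receptor were seeded at 1500 cells/well, incubated overnight at 37 degrees C in 5% CO2, then exposed to library compounds with dopamine controls for 90 minutes at 37 degrees C before luminescent detection.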
Large screens that a line does not name were inactive. Unless noted, calls follow the shape of the dose curve; as a rule, active = well fitted curve in the direction sought with a large enough effect; inconclusive = small, poorly fitted or top-dose-only effect, or another doubt; inactive = no such curve, though single readings can be large; an effect the other way counts as inactive or inconclusive.

CCOC(=O)c1c(NC(=O)Cc2cccs2)sc(C(=O)NC2CCCCC2)c1C	none
C/C(N)=C(/C#N)C(=O)CSc1nnc(Nc2cccc(C)c2C)s1	BRCA1 expr up 11.2µM
COc1ccc(C(CNC(=O)Cc2ccccc2Cl)N2CCCCC2)cc1 (stereo unspecified)	PTHR1 agonist inconclusive, D3 antag -86.3
O=C(Nc1ccc2nc(SCC(=O)N3CCCc4ccccc43)sc2c1)c1cccc(Cl)c1	none (no result: B2AR arrestin, BRCA1 expr up, D3 antag)
CN1CCN(CCCOc2ccc(-c3ccccc3)cc2)CC1	BRCA1 expr up inconclusive
C=CCNCCCCOc1cccc(Br)c1	D3 antag -61.7
Cc1cc(OCC(O)CN2CCCC2)cc(C)c1Cl (stereo unspecified)	none
O=C(Cc1ccc(F)cc1)NC1CC(=O)N(c2ccc3c(c2)OCCO3)C1 (stereo unspecified)	none (no result: B2AR arrestin, D3 antag)
CCN1CCN(CCn2c(=S)[nH]c3ccccc3c2=O)CC1	PTHR1 agonist inconclusive, D3 antag -61.7
O=C(c1cccc([N+](=O)[O-])c1)n1nc(-c2ccccc2)nc1NCc1ccccc1	BRCA1 expr up 10µM
CCCCNc1cc(C)nc(NCc2ccccc2)n1	D3 antag -63
CSCC[C@H](NC(=O)[C@H](Cc1ccccc1)n1c(=O)[nH]c2ccccc2c1=O)C(=O)N1CCC(C(=O)O)CC1	D3 ag 31.8
CN(C)CC(=O)Nc1cc(C(F)(F)F)ccc1Cl	D3 antag -58
O=C(c1cccc(OC2CCN(Cc3ccc(F)cc3Cl)CC2)c1)N1CCCC1	none
COc1cccc(CNC(=O)CCC2CCCN(C/C=C/c3ccccc3OC)C2)c1 (stereo unspecified)	D3 antag -55
CCCCc1cc2c(=O)c(C(=O)OC)c[nH]c2cc1OCc1ccccc1	none (no result: PTHR1 agonist, B2AR arrestin, BRCA1 expr up, RGS4 inh, D3 antag)
NC(=O)c1ncn([C@@H]2O[C@H](CNCc3cccn3-c3ccncc3)[C@@H](O)[C@H]2O)n1	none (no result: B2AR arrestin)
O=C1C(Cl)=C(NCCCO)C(=O)c2ccccc21	none
O=c1[nH]c2ccccc2c(=O)n1Cc1ccccc1	D3 antag inconclusive
CC(C)CNC(=O)C1(C)CCCN1C(=O)c1ccc2ccccc2n1 (stereo unspecified)	none (no result: B2AR arrestin, RGS4 inh)
O=C(CN1CCC(N2CCCCC2)CC1)N1CCCc2ccccc21	D3 antag -76.1
COc1cccc(N2CCN(S(=O)(=O)c3cn(C)cn3)CC2)c1	none
COc1cc(C2CC(=O)c3c([nH]c(C(=O)OC4CCCC4)c3C)C2)cc(OC)c1OC (stereo unspecified)	none (no result: B2AR arrestin, BRCA1 expr up, D3 antag)
O=C(NCC(c1ccc(F)cc1)N1CCOCC1)c1nn(-c2ccccc2)c(=O)c2ccccc12 (stereo unspecified)	PTHR1 agonist inconclusive, D3 antag -83
COc1cccc(-c2oc3c(c2C(=O)OCCN(C)C)C(O)CCC3)c1 (stereo unspecified)	none (no result: B2AR arrestin, RGS4 inh)
CC1(C)CC(CC(=O)NC(=S)Nc2ccc([N+](=O)[O-])cc2)C(=O)O1 (stereo unspecified)	D3 antag -83
CC(C)NC(=O)N(C)C[C@H]1Oc2c(NC(=O)c3ccc(-c4nccs4)cc3)cccc2C(=O)N([C@@H](C)CO)C[C@H]1C	none
O=C(NCCCN1CCOCC1)c1ccccc1N1C(=O)[C@@H]2Cc3c([nH]c4ccccc34)C(c3ccc(F)cc3)N2C1=O (stereo partly specified)	D3 ag 33
Cc1ccc(CSc2ccc(C(=O)N3CCOCC3)cc2[N+](=O)[O-])cc1	none
CN1CCSc2ccc(C(=O)Nc3cccc(F)c3)cc21	none
COc1ccc(NC(=O)C(=O)NCC(c2cccnc2)N2CCc3ccccc3C2)cc1 (stereo unspecified)	none (no result: B2AR arrestin, BRCA1 expr up, D3 antag)
CCc1cccc(OCCCCNCCCOC)c1	D3 antag -79.3
COc1ccc(C(=O)Nc2ccc3c(c2)nc(CN2CCCC2)n3C)cc1	D3 ag 45

Source: PubChem (National Center for Advancing Translational Sciences (NCATS))
